This is an account of results in PubChem BioAssay (NCATS).

Where “and” joins values, the source holds several entries; their conditions need not be identical. Equal values may be shown once. Values without a mark were called inactive. Records with an inconclusive call do not appear. Calls of active or inactive are those of the source. Unless noted, calls follow the shape of the dose curve; as a rule, active = well fitted curve in the direction sought with a large enough effect; inconclusive = small, poorly fitted or top-dose-only effect, or another doubt; inactive = no such curve, though single readings can be large; an effect the other way counts as inactive or inconclusive.

The nature of experiment [1]: AP1 Signaling Pathway (AID 357; active = well fitted curve in either direction with a large enough effect, not every such curve was filed as active; also: % is scaled to controls: 0 for no effect and ±100 for the full control effect). The note with it: ME-180 AP-1-bla reporter, EGF-induced, beta-lactamase ratio, 5 h; at 7.69 µM (top of the series) unless noted. The gist of the method:
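AP-1-bla ME-180 cells with beta-lactamase reporter under AP-1 response element, stimulated with EC50 EGF; compounds titrated, 5 hours at 37 degrees Celsius. CCF4 read at 460/530 nm ratio; positive and negative modulators judged by AC50.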

For experiment [2], the target named is Cytochrome P450 1A2 (Homo sapiens) (UniProt P05177). Description: p450-cyp1a2 (AID 410; calls by dose curve; also: potency is read from the fitted curve at half-maximal effect). Put shortly:
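20nM CYP1A2 with 100uM Luciferin-ME (at Km) in 100mM KPO4; compound preincubated 10 min, NADPH regeneration added, 60 min at room temperature. Luciferin quantified by luminescence after detection reagent; normalized to 57 uM furafylline.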

A short description of experiment [3]: NFAT Signaling Pathway (AID 444; active = well fitted curve in either direction with a large enough effect, not every such curve was filed as active;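 also: carbachol stimulus at about its EC50 of 1 µM final; % is scaled to controls: 0 for no effect and ±100 for the full control effect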). The note with it: Jurkat NFAT-bla M1, carbachol, beta-lactamase ratio, 5 h; at 7.69 µM (top of the series) unless noted. The gist of the method:
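Read-out: CCF4 FRET ratio (460 nm/530 nm) after 1 h RT dye loading, used for %activity and AC50 from titration series. Cells: Jurkat NFAT-β-lactamase/M1 line, treated with compound plus 1 uM carbachol for 5 h, 37 °C.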

The nature of experiment [4]: Stat Signaling Pathway (AID 446; active = well fitted curve in either direction with a large enough effect, not every such curve was filed as active;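 also: ME-180 cervical cancer cells given 40 pM IL-6 alongside compound; SIE-controlled beta-lactamase reporter measured as 460/530 nm FRET emission ratio; % is scaled to controls: 0 for no effect and ±100 for the full control effect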). The note with it: ME-180 SIE beta-lactamase reporter, IL-6 stimulated, 5 h; at 7.69 µM (top of the series) unless noted. Put shortly:
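Reporter line: ME-180 cervical carcinoma, SIE-beta-lactamase. Treatment: compound with 40 pM IL-6, 5 hrs, 37 C, in low-serum OPTI-MEM with 10 mM HEPES pH 7.3. Detection: 460/530 nm fluorescence.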

For experiment [5], the target named is Glucocorticoid receptor (Homo sapiens) (UniProt P04150). Description: GR-GFP Redistribution (AID 450;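 active = compounds whose dose series gives a full or clear partial fitted curve of increased nuclear translocation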; also: potency is read from the fitted curve at half-maximal effect). The note with it: U2OS GR-GFP nuclear translocation, laser cytometry, 2 h.
The target is the same in experiment [6]. Description: GR-EFC Redistribution (AID 451; calls by dose curve; also: potency is read from the fitted curve at half-maximal effect). The note with it: CHO-K1 GR-EFC translocation, beta-gal luminescence, 2 h. The gist of the method:
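Translocation of GR-ED fusion to nuclear EA restores b-gal, read by luminescence after 1 h room-temperature detection. Engineered CHO-K1 biosensor cells, 1,000/well, exposed 2 h at 37 C to titrations up to 46 uM final.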

Experiment [7] addresses 3',5'-cyclic-AMP phosphodiesterase 4B (Homo sapiens) (UniProt Q07343). Description: qHTS Assay for Inhibitors of PDE-IV (AID 607; active = well fitted activation curve with a large enough effect in the main read-out, with a control signal flat, not every such curve was filed as active; also: % of control where 0% means no effect). The gist of the method: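 Cell-based read-out of cAMP via a modified cyclic nucleotide-gated channel and membrane potential dye (535/590 nm) in HEK293 cells expressing PDE4 endogenously. Compounds tested up to 22.9 uM final; 100 uM RO 20-1724 reference.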

Experiment [8] addresses Guanine nucleotide-binding protein G(i) subunit alpha-1 (Homo sapiens) (UniProt P63096). Description: qHTS Assay for Inhibitors of RGS12 GoLoco Motif Activity (Green Fluorophore) (AID 879).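 Also: 0% = labeled peptide with Gαi1 and full inhibition = labeled peptide alone without protein; negative values mean loss of peptide binding seen as reduced polarization.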 Put shortly: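 Fluorescence polarization assay: 50 nM Gαi1 with 10 nM FITC-labeled RGS12 GoLoco peptide in 10 mM Tris pH 7.5, 150 mM NaCl, 0.1 mM GDP, 0.05% NP40, 10 min at room temperature with compound.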

Experiment [9] addresses Cytochrome P450 3A4 (Homo sapiens) (UniProt P08684). Description: qHTS Assay for Activators of Cytochrome P450 3A4 (AID 885). Also: nearly all actives have a fitted effect of over 65% in size. The gist of the method:
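Signal was normalized against complete inhibition by 57 uM ketoconazole. The reaction used 20nM CYP3A4 with 25uM Luciferin-PPXE, 10-min compound preincubation and a 60-min NADPH-supported step at RT.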

The nature of experiment [10]: qHTS Assay for Identification of Small Molecule Agonists for Thrombopoietin (TPO) Signaling Pathway (AID 917). Also: % is scaled to controls: 0 for no effect and ±100 for the full control effect. The gist of the method: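 Luminescence from a Glycoprotein IIb promoter–driven luciferase reporter served as read-out in murine Ba/F3 cells carrying the human TPO receptor. Cells, deprived of IL-3 overnight, received compounds with 26 pM TPO and were incubated 24 hrs at 37 C.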

In experiment [11] the target is Pyruvate kinase (Leishmania mexicana) (UniProt Q27686). Description: qHTS Validation Assay for Inhibitors of Leishmania Mexicana Pyruvate Kinase (AID 945).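 Also: 0% = DMSO only neutral control wells.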 The gist of the method:
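Eight-point qHTS titrations; enzyme 0.2 nM LmPYK (E451W mutant); substrates 0.5 mM PEP, 0.1 mM ADP; 7 mM MgCl2; 1 h room temperature; PKLight luminescence normalized to neutral control.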

In experiment [12] the target is Pyruvate kinase PKM (Homo sapiens) (UniProt P14618). Description: qHTS Assay for Activators of Human Muscle Pyruvate Kinase (AID 954; active = well fitted curve in the direction sought with a large enough effect, not every such curve was filed as active;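 also: 0% = uninhibited enzyme and -100% = no enzyme or full thiadiazolimine inhibition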). Put shortly:
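Human PKM2 activity is measured as ATP generation, detected by luciferase-coupled luminescence. The enzyme (0.1 nM) acts on 0.5 mM PEP and 0.1 mM ADP for 1 h at ambient temperature; data are normalized to uninhibited and full-inhibition wells.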

The target in experiment [13] is Alpha-galactosidase (Coffea arabica) (UniProt Q42656). Description: Counterscreen for Glucocerebrosidase Inhibitors: qHTS Assay for Coffee Bean alpha-Galactosidase at pH 4.5 (AID 957).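 Also: plate controls were enzyme alone for no effect and no enzyme for full effect.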 The gist of the method:
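Coffee bean enzyme (2 nM) with 80 uM 4-methylumbelliferyl alpha-D-galactopyranoside in 50 mM citric acid, 0.005% Tween-20, pH 4.5, 20 min at room temperature; compounds 0.7 nM–77 uM. Stopped at pH 10, fluorescence 365/440 nm; AC50 from Hill fits.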

For experiment [14], the target named is Alpha-galactosidase A (Homo sapiens) (UniProt P06280). Description: Counterscreen for Glucocerebrosidase Inhibitors: qHTS Assay for Human alpha-Galactosidase at pH 4.5 (AID 992). Also: 0% is about no effect. Put shortly: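 Quantitative HTS: compounds tested from 0.7 nM up to 77 uM against 2 nM enzyme with 80 uM 4-MU alpha-D-galactopyranoside. The 20 min room-temperature reaction is stopped with 1M NaOH/1M glycine, pH 10.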

Experiment [15] concerns the target alpha-glucosidase (Oryza sativa, rice) (UniProt Q653V4). Description: Counterscreen for Glucocerebrosidase Inhibitors: qHTS Assay for Rice alpha-Glucosidase at pH 5.0 (AID 997).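 Also: 0% = full activity with enzyme and -100% = basal without enzyme.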 The gist of the method:
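Rice alpha-glucosidase (4 nM final) with 400 uM 4-methylumbelliferyl-alpha-D-glucopyranoside in citrate buffer pH 5.0, 20 min at room temperature, stopped at pH 10; fluorescence 365/440 nm, compounds 0.7 nM–77 uM, AC50 from Hill fits.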

The target of experiment [16] is Alpha-galactosidase (Coffea arabica) (UniProt Q42656). Description: Counterscreen for Glucocerebrosidase Inhibitors: qHTS Assay for Coffee Bean alpha-Galactosidase at pH 5.9 (AID 998).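 Also: plate controls were uninhibited enzyme for no effect and no-enzyme basal signal for full effect.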 The gist of the method: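 Compounds were titrated from 0.7 nM to 77 uM against green coffee bean alpha-galactosidase (2 nM) using 80 uM fluorogenic 4-methylumbelliferyl substrate. After 20 min at room temperature, reactions were stopped at pH 10 and read by fluorescence.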

For experiment [17], the target named is Mitogen-activated protein kinase 10 (Mus musculus) (UniProt Q61831). Description: JNK3 AlphaScreen Assay (AID 530; active = well fitted curve in either direction with a large enough effect, not every such curve was filed as active). The gist of the method: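 Compound titrations were preincubated 15 minutes at room temperature with substrate, antibody and pre-activated JNK3-containing HepG2 lysate. Reactions were started with 10 uM ATP and stopped with EDTA-containing bead buffer for AlphaScreen detection.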

Experiment [18] concerns the target Muscarinic acetylcholine receptor M1 (Rattus norvegicus) (UniProt P08482). Description: qHTS Assay for Antagonists of Acetylcholine Muscarinic M1 Receptor: Measurement of IP-One Response (AID 944). Also: nearly all actives have a fitted effect of over 75% in size. Put shortly: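 CHO cells stably expressing rat M1, pretreated 10 min with compound, then stimulated 30 min with carbachol at EC80 (200 nM) in LiCl-containing buffer pH 7.4; IP1 accumulation read by HTRF competition (665/620 nm).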

Chain of Alpha-galactosidase A (Homo sapiens) (P06280 whole entry, looked up): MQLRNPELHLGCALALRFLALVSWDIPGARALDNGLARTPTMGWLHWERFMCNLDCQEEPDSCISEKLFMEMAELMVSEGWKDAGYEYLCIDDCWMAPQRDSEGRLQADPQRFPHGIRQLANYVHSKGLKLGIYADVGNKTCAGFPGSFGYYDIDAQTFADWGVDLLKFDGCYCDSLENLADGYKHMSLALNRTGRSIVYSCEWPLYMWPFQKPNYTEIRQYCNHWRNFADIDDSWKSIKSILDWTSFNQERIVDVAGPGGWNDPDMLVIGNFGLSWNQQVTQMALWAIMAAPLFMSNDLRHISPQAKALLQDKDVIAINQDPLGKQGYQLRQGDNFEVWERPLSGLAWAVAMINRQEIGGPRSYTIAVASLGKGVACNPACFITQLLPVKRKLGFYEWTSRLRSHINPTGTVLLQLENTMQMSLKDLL
Chain of Cytochrome P450 1A2 (Homo sapiens) (P05177 whole entry, looked up): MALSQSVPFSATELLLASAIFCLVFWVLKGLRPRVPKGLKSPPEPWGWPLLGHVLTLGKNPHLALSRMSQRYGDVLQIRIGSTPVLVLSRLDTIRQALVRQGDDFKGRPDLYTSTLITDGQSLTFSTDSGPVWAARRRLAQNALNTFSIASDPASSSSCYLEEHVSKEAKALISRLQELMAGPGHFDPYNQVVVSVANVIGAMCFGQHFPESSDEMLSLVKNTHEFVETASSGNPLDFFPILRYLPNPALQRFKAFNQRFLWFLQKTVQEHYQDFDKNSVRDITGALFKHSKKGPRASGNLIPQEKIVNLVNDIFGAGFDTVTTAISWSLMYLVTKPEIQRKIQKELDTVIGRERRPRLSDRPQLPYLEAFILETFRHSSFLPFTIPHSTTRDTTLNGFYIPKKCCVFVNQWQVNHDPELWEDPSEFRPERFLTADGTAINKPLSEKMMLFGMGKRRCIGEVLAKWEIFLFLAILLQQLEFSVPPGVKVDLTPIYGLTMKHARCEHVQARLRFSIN
Chain of 3',5'-cyclic-AMP phosphodiesterase 4B (Homo sapiens) (Q07343 whole entry, looked up): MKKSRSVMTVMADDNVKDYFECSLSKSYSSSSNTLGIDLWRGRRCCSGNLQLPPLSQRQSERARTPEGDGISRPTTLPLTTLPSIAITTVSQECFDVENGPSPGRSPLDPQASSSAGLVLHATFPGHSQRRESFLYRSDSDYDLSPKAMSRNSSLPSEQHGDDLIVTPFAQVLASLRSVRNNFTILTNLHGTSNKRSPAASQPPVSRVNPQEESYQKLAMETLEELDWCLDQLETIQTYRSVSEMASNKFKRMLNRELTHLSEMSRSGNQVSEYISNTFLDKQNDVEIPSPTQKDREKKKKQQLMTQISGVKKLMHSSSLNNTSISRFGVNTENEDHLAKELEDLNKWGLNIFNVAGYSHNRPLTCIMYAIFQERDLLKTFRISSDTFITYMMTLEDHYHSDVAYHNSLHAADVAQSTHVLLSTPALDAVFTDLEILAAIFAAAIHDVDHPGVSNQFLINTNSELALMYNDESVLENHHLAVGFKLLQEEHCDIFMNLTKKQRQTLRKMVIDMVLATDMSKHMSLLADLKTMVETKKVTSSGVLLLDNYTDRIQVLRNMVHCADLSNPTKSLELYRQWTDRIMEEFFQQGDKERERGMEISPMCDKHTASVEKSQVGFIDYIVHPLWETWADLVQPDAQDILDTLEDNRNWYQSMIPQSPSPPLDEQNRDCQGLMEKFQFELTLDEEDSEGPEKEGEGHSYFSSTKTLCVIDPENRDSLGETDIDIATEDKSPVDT
Chain of Alpha-galactosidase (Coffea arabica) (Q42656 whole entry, looked up): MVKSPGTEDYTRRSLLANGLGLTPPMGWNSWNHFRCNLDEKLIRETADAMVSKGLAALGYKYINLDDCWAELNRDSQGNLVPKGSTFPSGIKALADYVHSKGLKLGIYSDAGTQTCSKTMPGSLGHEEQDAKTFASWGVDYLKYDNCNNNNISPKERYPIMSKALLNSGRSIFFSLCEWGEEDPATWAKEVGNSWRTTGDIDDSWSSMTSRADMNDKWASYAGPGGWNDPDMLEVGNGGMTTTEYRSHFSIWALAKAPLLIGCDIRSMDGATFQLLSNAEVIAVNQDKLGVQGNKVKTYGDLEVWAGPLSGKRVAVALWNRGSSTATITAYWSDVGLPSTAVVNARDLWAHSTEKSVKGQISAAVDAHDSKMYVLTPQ
Chain of Cytochrome P450 3A4 (Homo sapiens) (P08684 whole entry, looked up): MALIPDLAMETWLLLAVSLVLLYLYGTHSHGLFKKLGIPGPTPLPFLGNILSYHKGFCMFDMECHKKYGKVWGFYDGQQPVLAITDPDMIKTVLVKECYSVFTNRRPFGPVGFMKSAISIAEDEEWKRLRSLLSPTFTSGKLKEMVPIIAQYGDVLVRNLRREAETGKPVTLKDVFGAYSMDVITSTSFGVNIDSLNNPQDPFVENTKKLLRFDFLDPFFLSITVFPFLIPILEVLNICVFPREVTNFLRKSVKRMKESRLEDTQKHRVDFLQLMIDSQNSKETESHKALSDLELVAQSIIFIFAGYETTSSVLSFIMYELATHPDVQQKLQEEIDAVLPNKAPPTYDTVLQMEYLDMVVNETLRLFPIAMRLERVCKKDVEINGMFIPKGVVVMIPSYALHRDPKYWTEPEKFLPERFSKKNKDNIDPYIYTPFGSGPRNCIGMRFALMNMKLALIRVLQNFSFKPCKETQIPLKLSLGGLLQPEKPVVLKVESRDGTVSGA
Chain of Glucocorticoid receptor (Homo sapiens) (P04150 whole entry, looked up): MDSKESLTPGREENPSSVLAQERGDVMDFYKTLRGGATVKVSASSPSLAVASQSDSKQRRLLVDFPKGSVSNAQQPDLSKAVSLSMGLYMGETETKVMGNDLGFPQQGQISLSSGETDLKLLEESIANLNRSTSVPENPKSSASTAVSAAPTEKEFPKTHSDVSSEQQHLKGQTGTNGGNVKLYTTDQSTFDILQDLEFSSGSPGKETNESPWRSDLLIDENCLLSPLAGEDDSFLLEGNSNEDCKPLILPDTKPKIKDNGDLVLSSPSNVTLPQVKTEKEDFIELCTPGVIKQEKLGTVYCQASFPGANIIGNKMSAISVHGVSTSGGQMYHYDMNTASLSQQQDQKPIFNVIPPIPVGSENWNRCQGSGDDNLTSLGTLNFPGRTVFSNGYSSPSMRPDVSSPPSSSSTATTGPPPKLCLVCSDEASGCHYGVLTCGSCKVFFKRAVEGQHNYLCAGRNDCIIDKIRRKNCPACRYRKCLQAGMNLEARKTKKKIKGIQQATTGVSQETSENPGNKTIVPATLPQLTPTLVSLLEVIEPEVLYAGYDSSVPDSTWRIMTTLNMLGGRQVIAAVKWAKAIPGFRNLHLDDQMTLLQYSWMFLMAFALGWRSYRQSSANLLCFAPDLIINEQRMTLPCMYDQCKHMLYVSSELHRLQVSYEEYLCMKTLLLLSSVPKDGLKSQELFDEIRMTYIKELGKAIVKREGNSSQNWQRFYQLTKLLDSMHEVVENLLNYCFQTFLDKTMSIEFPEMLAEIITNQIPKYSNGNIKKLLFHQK
Chain of Pyruvate kinase PKM (Homo sapiens) (P14618 whole entry, looked up): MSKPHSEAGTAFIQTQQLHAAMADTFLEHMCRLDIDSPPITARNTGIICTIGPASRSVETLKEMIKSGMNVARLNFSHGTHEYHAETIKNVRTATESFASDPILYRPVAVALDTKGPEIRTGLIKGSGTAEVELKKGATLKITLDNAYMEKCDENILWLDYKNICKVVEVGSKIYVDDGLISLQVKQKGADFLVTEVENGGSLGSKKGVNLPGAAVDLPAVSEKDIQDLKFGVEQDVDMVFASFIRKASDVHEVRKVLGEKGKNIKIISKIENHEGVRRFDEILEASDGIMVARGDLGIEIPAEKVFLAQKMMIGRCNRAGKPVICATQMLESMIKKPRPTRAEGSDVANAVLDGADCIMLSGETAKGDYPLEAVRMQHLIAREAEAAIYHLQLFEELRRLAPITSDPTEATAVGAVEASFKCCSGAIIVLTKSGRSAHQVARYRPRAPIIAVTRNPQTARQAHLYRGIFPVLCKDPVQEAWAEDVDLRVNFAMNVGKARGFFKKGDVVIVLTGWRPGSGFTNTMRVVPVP
Chain of Pyruvate kinase (Leishmania mexicana) (Q27686 2-499 E452W): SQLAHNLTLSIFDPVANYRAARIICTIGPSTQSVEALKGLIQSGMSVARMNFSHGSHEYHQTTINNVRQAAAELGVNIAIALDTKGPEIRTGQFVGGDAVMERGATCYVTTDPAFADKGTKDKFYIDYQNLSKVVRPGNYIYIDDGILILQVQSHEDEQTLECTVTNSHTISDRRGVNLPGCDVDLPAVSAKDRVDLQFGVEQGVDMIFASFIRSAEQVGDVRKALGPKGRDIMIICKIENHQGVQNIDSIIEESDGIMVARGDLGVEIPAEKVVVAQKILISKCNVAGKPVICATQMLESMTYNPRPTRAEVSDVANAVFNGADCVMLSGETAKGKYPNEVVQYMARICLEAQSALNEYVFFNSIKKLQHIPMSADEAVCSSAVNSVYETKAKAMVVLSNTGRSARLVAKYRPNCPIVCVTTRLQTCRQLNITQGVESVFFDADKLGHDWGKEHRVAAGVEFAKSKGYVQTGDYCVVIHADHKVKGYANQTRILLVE
Chain of Guanine nucleotide-binding protein G(i) subunit alpha-1 (Homo sapiens) (P63096 whole entry, looked up): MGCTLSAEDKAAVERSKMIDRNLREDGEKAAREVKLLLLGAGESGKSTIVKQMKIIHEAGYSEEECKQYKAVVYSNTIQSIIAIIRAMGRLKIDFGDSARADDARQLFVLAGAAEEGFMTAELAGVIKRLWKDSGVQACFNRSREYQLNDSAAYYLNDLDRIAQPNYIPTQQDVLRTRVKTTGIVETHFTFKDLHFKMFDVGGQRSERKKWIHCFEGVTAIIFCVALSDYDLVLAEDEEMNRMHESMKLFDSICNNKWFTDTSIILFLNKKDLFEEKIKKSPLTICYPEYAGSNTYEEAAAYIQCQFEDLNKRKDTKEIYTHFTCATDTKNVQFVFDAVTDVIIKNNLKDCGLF

`C[C@]12CC[C@H](O)C[C@@H]1CC[C@H]1[C@H]2CC[C@]2(C)[C@H](C(=O)CO)CC[C@@H]12`: the activity change, negative = inhibition is 0.537% [at 38 µM] in [1] and 0.826% [at 38 µM] in experiment [3]. Moreover, the Potency in experiment [2] was 25.1 µM (active); in experiment [5], above 46 µM; in experiment [6], above 46 µM. Also, in [4], the activity, negative = inhibition was 11.8% [at 38 µM]. The compound was classed as inactive in experiment [7], in experiment [8], in [10], in [11], in [12] and in [13]. The call in experiment [14], in experiment [15] and in experiment [16] was inactive. Also, in [9], the Potency result was “inactive”.
On to `CC(=O)OCC1=C(C(=O)[O-])N2C(=O)[C@@H](NC(=O)CCC[C@@H](N)C(=O)[O-])[C@@H]2SC1.[Zn+2]`, for which the figures for the activity change, negative = inhibition in experiment [1] and in experiment [3] were 13.1% [at 38 µM] and 1.01% [at 38 µM], respectively. For the same compound, the Potency result in [2], in [17] and in [18] was “inactive” each time. Besides, the activity, negative = inhibition in experiment [4] is -13.9% [at 38 µM]. For the same compound, the Potency in experiment [5] and in experiment [6] was above 46 µM in each case. Besides, the call in experiment [7], in experiment [8], in [10], in experiment [11], in experiment [12] and in [13] was inactive. Also, the compound was called inactive in [14], in experiment [15] and in [16].
Consider `COc1cc(C[C@H](C)N)c(OC)cc1I`, for which the activity change, negative = inhibition in [1] is 8.22% [at 38 µM] and 4.79% [at 38 µM]; in experiment [3] it was -22.6% [at 38 µM] and -16.3% [at 38 µM]. The Potency was 6.31 µM (active) and 12.6 µM (active) in experiment [2]; above 46 µM in experiment [5]; above 46 µM in experiment [6]. The activity, negative = inhibition in experiment [4] is -6.07% [at 38 µM]. For the same compound, the Potency entry in [17] and in [9] was “inactive” each time. The call in experiment [7], in experiment [8], in [10], in [11], in experiment [12] and in experiment [13] was inactive. The result in experiment [14], in [15] and in [16] was inactive.
As to `COc1ccc2c(c1O)-c1cccc3c1[C@H](C2)N(C)CC3`, the activity change, negative = inhibition is -2.14% [at 38 µM] in experiment [1] and -9.88% [at 38 µM] in [3]. Moreover, the results for the Potency in [2], in experiment [5] and in [6] were 3.98 µM (active), above 46 µM and above 46 µM, respectively. The activity, negative = inhibition in experiment [4] is 28.1% [at 38 µM]. Moreover, the Potency entry in experiment [17], in experiment [9] and in experiment [18] was “inactive” throughout. For the same compound, the outcome in experiment [7], in [8], in experiment [10], in experiment [11], in experiment [12] and in experiment [13] was inactive. In addition, the compound was classed as inactive in experiment [14], in experiment [15] and in experiment [16].
